# ± gives the standard deviation of the averaged measurements.
# Tests used:
# Test in all cases: MAPPIT interaction score (arbitrary units); higher = stronger binary interaction signal, active = hit call of the paper;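 active = MAPPIT score above the 99th percentile of random reference set scores in the same batch; inactive = at or below it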
# [1] = target: PGRP-LC; conditions: pair source set: Lit-BM-16
# [2] = target: PGRP-LE; conditions: MAPPIT configuration: N-N; pair source set: Curagen_low_conf
# [3] = target: PIG-C; conditions: MAPPIT configuration: N-C; pair source set: screen_3
# [4] = target: Tsp96F; conditions: MAPPIT configuration: N-C; pair source set: screen_4
# [5] = target: Pak3; conditions: MAPPIT configuration: N-C; pair source set: RRS
# [6] = target: Past1; conditions: MAPPIT configuration: N-N; pair source set: Lit-BM-16
# [7] = target: Rm62; conditions: MAPPIT configuration: N-N; pair source set: Curagen_high_conf
# [8] = target: ktub; conditions: MAPPIT configuration: N-N; pair source set: Curagen_high_conf
# [9] = target: mira; conditions: pair source set: Lit-BM-16
# [10] = target: Pbgd; conditions: pair source set: RRS
# [11] = target: ScpX; conditions: MAPPIT configuration: N-N; pair source set: Curagen_high_conf
# [12] = target: Pc; conditions: pair source set: Lit-BM-16
# [13] = target: Pdha; conditions: pair source set: Lit-BM-16
# [14] = target: Pgd; conditions: MAPPIT configuration: N-N; pair source set: DPIM
# [15] = target: qua; conditions: MAPPIT configuration: N-N; pair source set: DPIM
# [16] = target: Pex14; conditions: MAPPIT configuration: N-C; pair source set: screen_3
# 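Note: HEK293T cells with Epo stimulation, STAT-responsive firefly luciferase reporter, fold induction versus unstimulated cells divided by the larger fold induction of two negative controls lacking either bait or prey.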
binder,measurement,setting,value
PGRP-LC (protein) MPFSNETEMSQCSNAKRRVNDPLTGPKNCSTSSTDSGVILNDNVAAFRPEKETKDRGTGEGQFQSKSEEKTESKRISVEHTVNITTENVGKTSSPAVSIRSTTISVVSIDDNAIDSSSIDSDSEAEAEDYTVQKLGHQVTYPPNSSHLRDLNQGLTVISRHVAPGEAAVPPPNPLEAGIVAKQILNGNLAVATPTSPAGGATQGIGSIALTNSTDVTFGDKHFYEGPVTIQQFLIDNRDKWKPGEGPAGGQDNPAFNGGPSTNGSAPGSKHEDPAQTPPICPFLPNTVGRKAVTVTVVFVTLTFLLGIVLATTTNLFGKTLNQSKIRDDDDYRQNIPINSTIDLDNIGGGLILRFVERQQWLAQPPQKEIPDLELPVGLVIALPTNSENCSTQAICVLRVRLLQTYDIESSQKCDIAYNFLIGGDGNVYVGRGWNKMGAHMNNINYDSQSLSFAYIGSFKTIQPSAKQLSVTRLLLERGVKLGKIAPSYRFTASSKLMPSVTDFKADALYASFANWTHWS,MAPPIT interaction score,[1]; MAPPIT configuration: N-C,-0.131 (inactive)
same,MAPPIT interaction score,[1]; MAPPIT configuration: N-N,2.43 ± 0.6
CG9588 (protein) MAAGTTTKERLERLINAKKQLEAQINRNGQILAANDNVGMSGPLVDAEGFPRNDIDVYQVRLARQTIICLQNDHKELMNQIQTLLNQYHSEIATTDPELVNRASALDLDSDRSPGGANITDLAPARAIVVVNLVSPDSPAERAGLCAGDAILRFGSINSGNFKGDLAQIGELVRNMQSQNVQLKVKRGEQQLDLILVPKTWSGRGLLGCNIVLPPEAMDH,MAPPIT interaction score,[2],0.614 (inactive)
wat (protein) MDDPKIMNIMNGMKSLEDHCQLISDVKDESPMQMFYKDKGVFLTGGTGFFGKIIIEKLLRVTEVGQIYLLIRTKKGKDAFARIEDLFNDPVFAKMKQVNPKYRCQITIISGDCSLPGLGISADERETIMENVNIVLHSAATVRFDEKLKMAIAINVHGTKEIIKLAKEIVNLKALVHVSTAFAHCNMRHIQERFYSGTMSGENAFKLSECLDEHTLNTLTPTIIKGYPNTYTFTKVLAENVVQQSAQNLPVTIFRPGIVITTYREPVTGWIDNMYGPCGVIVGIGSGVLRVFTGDMDNKAHIVPVDMCVNALLASAWDIARNKYETPPIYNYVPDAENMVTWRRYMEDGFEYGCDIPMRKSIWYPRFTIVPHMWQYHILCFLYHTLPALVMDAIMVIIGKKPRMMKIYRKIHKLSNVLKYFSSNEFRFDNDNVRKLTEKLDDRDKRLFAFDMRDLDWTNLFRVSLYGLRLYVVKDDPSNIPESIKRYERLKVLHYTTLAVFYALAAWALYALLKLFL,MAPPIT interaction score,[3],1.02 (inactive)
Vha16-1 (protein) MSSEVSSDNPIYGPFFGVMGAASAIIFSALGAAYGTAKSGTGIAAMSVMRPELIMKSIIPVVMAGIIAIYGLVVAVLIAGALEEPSKYSLYRGFIHLGAGLAVGFSGLAAGFAIGIVGDAGVRGTAQQPRLFVGMILILIFAEVLGLYGLIVAIYLYTK,MAPPIT interaction score,[3],0.119 (inactive)
same,MAPPIT interaction score,[4],0.231 (inactive)
Cyp12e1 (protein) MLSTQWNANKQISRQIYQLCRGLAQKATAVNLEEAKPYADIPGPSKLQLIRAFLPGGLYKNLPVHEMFLDMNRQYGSIFRMPSVAGTDLVLTMNPQDYEVIFRNEGQYPYRRSFEVMDYFKRVHRREVFDGYDGLTSGNGPAWGKMRTAVNPILLQPRNAKLYMTNLVQVSDEFLERIRIIRDPVTQEMPDDFAVDIRHLVIESICSVALNTHLGLLGEQRNNKDIQKLVLALQDVVELGFQLDIMPAFWKYLPMPNFKKLMRSLDTITDFCYFHIGNALKRIEEDAKAGTLNEIGLETSLLEKLARFDRQTAVIIAMDLLFAGADPTLVTLGGILFSLSKSPDKQARLLEEIRGILPNKDSSLTIENMRNLPYLRACIKEGIRMYPIGPGTLRRMPHDVVLSGYRVVAGTDVGIAANYQMANMEQFVPKVREFIPERWLRDESNSHLVGETATPFMYLPFGFGPRSCAGKRIVDMMLEIAISRLVRNFKIGFDYPIENAFKAQFFVQPNIPFKFKFIERNE,MAPPIT interaction score,[5],2.68 (inactive)
numb (protein) MGNSSSHTHEPLERGFTRGKFGDVKNGKSASFRFSKKSPKKMDRLRRSFRDSFRRRKDRVPESSKPHQWQADEEAVRSATCSFSVKYLGCVEVFESRGMQVCEEALKVLRQSRRRPVRGLLHVSGDGLRVVDDETKGLIVDQTIEKVSFCAPDRNHERGFSYICRDGTTRRWMCHGFLACKDSGERLSHAVGCAFAVCLERKQRRDKECGVTMTFDTKNSTFTRTGSFRQQTLTERLAMATVGTNERSVDGPGSAMPGPPAATVKPFNPFAIERPHATPNMLERQSSFRLSTIGSQSPFKRQMSLRINDLPSNADRQRAFLTAAAGNPMQTPLRSVSPIAEVSPAKSAGADPLSAAAVAADSVSQLCQELSQGLSLLTQTDALLAAGEDLNFNNNRSINQNIIAAEKQVQHVHSYAPPTAQVTPRVASTTPTYQTLHSQSPSRSEQSIETSTELPNAEQWLGHVVRSTSPAAPKRPTYLANVGRAQTLASGTGAAVGGGGPDDPFDAEWVANVAAAKQLSPDLPIPSTARSPLARHSTNPFISPPKAPAQSFQVQL,MAPPIT interaction score,[6],0.0235 (inactive)
same,MAPPIT interaction score,[7],-0.368 (inactive)
same,MAPPIT interaction score,[8],-1.3 (inactive)
same,MAPPIT interaction score,[9]; MAPPIT configuration: N-C,1.17 (inactive)
same,MAPPIT interaction score,[9]; MAPPIT configuration: N-N,-0.252 (inactive)
ref(2)P (protein) MPEKLLKITYQGAGPQKKINAYLRMPSQNYTILRREIELYLFQERQLPKCDVRTFWIDADKDEIEIVNQNDYEIFLAKCESNMHVQVAPLAPVEEPKATKQEGSSANAEAPSVDDPSNFTIHDAVECDGCGLAPLIGFRYKCVQCSNYDLCQKCELAHKHPEHLMLRMPTNNGPGMVDAWFTGPGLGRRSGRRSRGHCPFQETNQADPAGEPARDSRRERRQARRHAGVLTQFVEMMTNLPLNTTTATAPAEPQKPKAAEQTESPPQAEPTVTAEKAAESEAKPTEPKKVNTDQSVPRTEDPVTTPRSTQPTTPVINLDNISQIVPPEYMSAGIEILNNFSEMFSKIIDTTEGGDSGIFAPSTTPSAENKKPEEQGQSSGQSGASSANQSAVPSAAPSANQSNVPSANQSATPSISGSIPDAQLETEPLNPKPSETTTETEQERRRSDSLDPEWQLIDNAYSANNSNLINLDTTNPTAAPQEPVRDFGQLGELLRQHMNEEARVEQASANTQTAQVDTVSTSTSTTSVTTNSVGTSPAAPDDKRTVPVYHTDESINKSIHAMMAMGFSNEGAWLTQLLESVQGNISAALDVMNVSQNRN,MAPPIT interaction score,[10]; MAPPIT configuration: N-C,-0.0221 (inactive)
same,MAPPIT interaction score,[10]; MAPPIT configuration: N-N,0.0139 (inactive)
same,MAPPIT interaction score,[11],0.0182 (inactive)
Psc (protein) MMTPESKAIQPAAATTKQTAEATATTTMAHTQQKSQLSTLAKTTTTTATNKAAKSVVSNANSSGNNSSKKLALSQSQKTTTTTTPPTTTTTTTAAAAAEATTNADKMQKQQQLKQQLFAACSIKVKSENTLATTANAALAAATTTTTTATPALATGKAAKTILENGIKKESTPPAVESVEASSSSSSSSSSSSSSSSSWPTTRRATSEDASSNGGASADEEKSEEDPTAAVAASSTATTTSDLATTSRPRPVLLTAVNPHIICHLCQGYLINATTIVECLHSFCHSCLINHLRKERFCPRCEMVINNAKPNIKSDTTLQAIVYKLVPGLYERELMRKRAFYKDRPEEAALATPEQRGDDTEHLIFSPSDDMSLSLEYAELGELKTDSEPELVDTLRPRYLQCPAMCRVSHLKKFVYDKFEIDAQRFSIDIMYKVKTIVLLDYYTLMDIAYIYTWKRDAPMRFYYRVYESPQPLVKPAPRRVLPLKLEKQERENQEQQLAVEVASSKVEPVSLPEDQKAEASIKVEEQESTREIVKEVIKDVAATPPTETLKLVINRNMLDKREKSHSPQMSSKSSSKSSPCTPVSSPSEPNIKLKIDLSKQNSVTIIDMSDPERREIVKPLKPEKESRSKKKDKDGSPKSSSSSSSSSSGERKRKSPSPLTVPPLTIRTERIMSPSGVSTLSPRVTSGAFSEDPKSEFLKSFALKPIKVKVESPERTLNNRAITPPSPSVQQSASPKSKGNNLDDSILMKPPSCMPPKSIASSKRKSKEPVKAVSKKQKLSPPLPTVDFKIRLPVTNGNSSGTASPKIEKPLMPPPAKPPMLAPRKLQPSAQFAPPPSPIHHHAGVQMSAPGNRTPIAKRYQPILPKASRPNPFANIPNDVNRLLKDAGTEIKSIGGGSVENNSNAAQKPHLYGPKGESKMGPPALPATTPSQGNKNVGKQAGNLPMSAPPNKGNSSNNYLNLALFNSSKCKGKEAPPGCRTPMYTPNSPIYSPSSPQYVPSYNIPTMPTYKYTPKPTPNSGSGNGGSGSYLQNMLGGGNGGSLGGLFPSPPTKSDQNTNPAQGGGGSSSATQSGGNNGIVNNNIYMPNEDAPEKQQVKVKSLLNSCNINIPSSLSITISRDNGDSSSPNNGQHPKHKSPVNNYIEIVKLPDQPQDQVQAAKEAQKRQSPPAAVPGHLAAKLPPPPPSKAIPSPQHLVSRMTPPQLPKVATPPPPSSPRVITPPKTSPPANAAKVTPLKPVLTPTQVDKKTPSPEKRTAAQMGSHSPTASENKSPKGGPAGVANSTGGAQNGDPAAKKFRPILPRQNGMPELAPKLPTLAPFVGFNPLQNPAAGKKVPPSKKSPNAGAAAHQSGQQKLVNGGQSQPAQQKTSPPAQKNQQQVKKVSKNPTPPPPSLPAVGKMMPHPVMHSQNAPLSIASSASAAAVASGQLDLSNFLKENLRRVHAAQAAQAAQVAAAANQSNMMYNLAQMGHMTPAMYNYQQAYFREQLSRMQRVGNEVFNDYLQKLKTAAATGGGGPVEGELKPMLPTVTLPSPGATPPAASPKTSPLPAGKLTAAATAPQTKGNSSSGAANARQQTAATGNNGATVPAASLPPATKSK,MAPPIT interaction score,[12]; MAPPIT configuration: N-C,1.11 (inactive)
same,MAPPIT interaction score,[12]; MAPPIT configuration: N-N,-0.137 (inactive)
Pdhb (protein) MLRTRLIQAASSAQRAFSTSQKALAAKQMTVRDALNSALDDELARDDRVFILGEEVAQYDGAYKVSRGLWKKYGDKRVIDTPITEMGFAGIAVGAAMAGLRPVCEFMTWNFSMQAIDHIINSAAKTFYMSAGAVNVPIVFRGPNGAASGVAAQHSQCFAAWYAHCPGLKVLSPYDAEDARGLLKSAIRDPDPVVFLENELVYGTAFPVADNVADKDFLVPIGKAKVMRPGKDITLVAHSKAVETSLLAAAELAKKGIEAEVINLRSIRPLDTATIFASVRKTHHLVTVENGWPQHGVGAEICARIMEDQTFFELDAPVWRCAGVDVPMPYAKTLEAHALPRVQDLVEATLKVLGGKVGKAAAANK,MAPPIT interaction score,[13]; MAPPIT configuration: N-C,0.121 (inactive)
same,MAPPIT interaction score,[13]; MAPPIT configuration: N-N,0.456 (inactive)
same,MAPPIT interaction score,[14],-0.835 (inactive)
same,MAPPIT interaction score,[15],-0.463 (inactive)
CG42540 (protein) MPDSMMDMEHRDHQLHRQQQQSHHHQPPRLTASTSTFAPPAPAGSQSEERDRDRDRERDHHLHHHQSNNVASSPLPVTASIQLHQQQPQQQQQQQPLTQLQQPQLREREHHQQQQQQQQQMMQQPQQQQQMQQPQQQLPHSHHALMQQSQQQQAIHRAEARRADEEISDKASTCGKLLIFLSVALVIMTLPFSLFVCFKVVQEYERAVIFRLGRLMQGGAKGPGIFFILPCIDSYARVDLRTRTYDVPPQEVLTKDSVTVSVDAVVYYRVSNATVSIANVENAHHSTRLLAQTTLRNTMGTRHLHEILSERMTISGTMQVQLDEATDAWGIKVERVEIKDVRLPVQLQRAMAAEAEAAREARAKVIAAEGEQKASRALREASEVIGDSPAALQLRYLQTLNTISAEKNSTIVFPLPIDLITYFLKTNEATTQQNARAAAAAIGNTPPPLQLAPQQQMGQQQQPQYQQPQQQQQQYQPQQQQQQQQQQPQQQDQLYQQGQQISSAM,MAPPIT interaction score,[16],2.47 (inactive)
